Giardia FBPA inh: Giardia lamblia aldolase inhibition; purified Giardia FBPA; Potency, µM (doses to about 59.6 µM), hits mostly inhibitors; 290,000 tested, 0.71% active; A8B2U2; also: nearly all actives have a fitted effect of over 55% in size
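Giardia FBPA (40 nM reagent) was preincubated 10 min at RT with compound (up to 57.5 uM final), then substrate plus GAPDH/TPI/NAD/arsenate coupling system with diaphorase/resazurin was added; resorufin fluorescence (525/598 nm) was read after 20 min.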
RE007 growth inh: less growth of the S. pombe RE007 Vpr strain; AID 651644; 360,000 tested, 0.21% active; S. pombe RE007 Vpr strain, BacTiter-Glo ATP luminescence, 24 h; Potency, µM (titrated, usually from 92.2 µM), actives largely listed as inhibitors; active = well fitted falling curve with a large enough effect; inconclusive = small, poorly fitted or top-dose-only effect; inactive = no such curve, though single readings can be large or run the other way; also: nearly all actives have a fitted effect of over 50% in size
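Fission yeast strain RE007, carrying one chromosomally integrated HIV-1 vpr copy, was seeded at OD 0.01 in PMG+AL medium with 23 nL pinned compound. After 24 h at 30 °C and 99% humidity, viability was read by BacTiter-Glo luminescence.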
Shiga inhibitor: inhibitors of Shiga toxin in Vero cells; Vero cells, Shiga toxin protein synthesis inhibition reporter; inhibition, % at 38.7 µM; 290,000 tested, 9.2% active; AID 2315; in the data active = inhibition mostly above about 28%, no sharp cut-off; inactive = mostly below about 43%
LmPK inh: blocks Leishmania mexicana pyruvate kinase activity; Q27686; purified LmPK, Kinase-Glo ATP luminescence, 1 h; 290,000 tested, 0.37% active; Potency, µM (doses to about 57.5 µM), hits mostly inhibitors
Target sequence (Q27686 whole entry, looked up): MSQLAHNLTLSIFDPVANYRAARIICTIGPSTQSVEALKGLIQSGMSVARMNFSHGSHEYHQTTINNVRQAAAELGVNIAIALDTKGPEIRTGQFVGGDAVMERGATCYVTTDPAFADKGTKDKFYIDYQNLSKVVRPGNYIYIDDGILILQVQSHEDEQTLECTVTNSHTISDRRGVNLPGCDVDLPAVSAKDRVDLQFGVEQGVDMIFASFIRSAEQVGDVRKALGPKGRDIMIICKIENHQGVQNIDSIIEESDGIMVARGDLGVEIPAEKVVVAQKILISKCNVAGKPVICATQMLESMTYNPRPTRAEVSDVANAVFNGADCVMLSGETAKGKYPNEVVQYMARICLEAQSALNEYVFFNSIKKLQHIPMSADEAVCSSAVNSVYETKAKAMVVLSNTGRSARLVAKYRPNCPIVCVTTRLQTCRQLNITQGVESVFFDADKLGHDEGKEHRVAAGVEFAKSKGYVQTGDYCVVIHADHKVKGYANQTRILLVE
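Kinase-Glo luminescence read after 1 h RT reaction of 0.1 nM LmPK with 0.5 mM PEP and 0.1 mM ADP. Activity scaled between uninhibited and enzyme-free controls.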
Tb PYK inh: blocks Trypanosoma brucei pyruvate kinase; Q57TT1; TbPYK enzyme, Kinase-Glo Plus ATP luminescence, 45 min; Potency, µM (doses to about 76.8 µM), usual class: inhibitors; 410,000 tested, 0.12% active; AID 624173; also: nearly all actives have a fitted effect of over 50% in size
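T. brucei PYK with substrate was exposed to pin-transferred compounds across a concentration series, then started with 130 uM ADP (final). After 45 min at room temperature, Kinase-Glo Plus luminescence was read, normalized and curve-fitted.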
Cycloheximide cs: counter-screen hit for Shiga toxin inhibitors, cycloheximide | max response, % | cell reporter, cycloheximide protein synthesis inhibition counterscreen | AID 2314 | 300,000 tested, 12% active; in the data active = max response mostly above about 13%, no sharp cut-off; inactive = mostly below about 14%; also: read at 38.3 µM for the half of the compounds with a filed dose
Hits are given with their value; – = inactive; ? = inconclusive; · = no result given; + = active, no number; [ ] = another dose, or the depositor's remark. Shown is part of a subset that was picked to be rich in hits. Unless noted, calls follow the shape of the dose curve; as a rule, active = well fitted curve in the direction sought with a large enough effect; inconclusive = small, poorly fitted or top-dose-only effect, or another doubt; inactive = no such curve, though single readings can be large; an effect the other way counts as inactive or inconclusive.

SMILES | Giardia FBPA inh | RE007 growth inh | Shiga inhibitor | LmPK inh | Tb PYK inh | Cycloheximide cs
Cc1nc2ccc(NC(=O)c3ccc(S(=O)(=O)N(C)C)cc3)cc2s1 | – | – | – | – | – | –
C(=C\c1nnc(-c2cccs2)o1)/c1ccccc1 | · | – | 71.2 | – | – | 62.6
CSc1ccc(-c2nnc(NC(=O)c3ccc4c(c3)OCCO4)o2)cc1 | · | · | · | · | – | ·
NC(=S)Nc1ccc2cn[nH]c2c1 | – | – | – | – | – | –
COC(=O)C1CCN(C(=O)COC(=O)c2ccc(OC)c(S(=O)(=O)N3CCCc4ccccc43)c2)CC1 | – | – | 55 | – | – | 32
CCS(=O)(=O)Nc1cccc(-c2nc3cccnc3s2)c1 | – | – | 130.9 | – | – | 33.4
Cc1cccc(C)c1N=Nc1c(C)cc(O)cc1C | – | 25µM | – | – | – | –
O=C(NC(=S)Nc1cccnc1)c1cc2ccccc2o1 | – | – | 57 | – | – | 46
CCOC(=O)c1ccccc1N/C=C1\CCCCC1=O | – | – | – | – | – | –
COCCCN1CN(S(=O)(=O)c2ccc(C)cc2C)c2nc3ccccc3nc21 | – | – | – | – | – | –
O=c1/c(=C\c2cccnc2)sc2nc3ccccc3n12 | – | – | 127 | – | – | 31
CN1CC(c2ccccc2Cl)C2(COc3ccccc3C2=O)C12C(=O)Nc1ccccc12 (centres undefined) | – | – | – | – | – | 16
COc1cccc(-n2c(/C=C\c3ccc(Cl)cc3)nc3ccccc3c2=O)c1 | · | · | · | · | – | ·
COc1ccccc1/C=C/C(=O)NCCc1ccccn1 | – | – | 88 | – | – | 55
O=C1OCC(CO)(CO)N=C1NNc1ccccc1[N+](=O)[O-] | – | – | 58 | – | – | 43
CC(=O)c1ccc(NC(=S)NC(=O)/C=C/c2ccco2)cc1 | – | – | · | – | – | 27
O=C(Nc1cccnc1)c1cc(-c2cccs2)on1 | – | – | – | – | – | –
Oc1ccc2ccccc2c1CNc1ccc(Br)cc1 | – | – | – | – | – | –
COc1ncc2nc(C)c(=O)n(Cc3ccc(F)cc3)c2n1 | – | · | · | · | · | ·
Cc1ccccc1NC(=O)CSCc1nc(N)nc(Nc2ccccc2C)n1 | – | – | – | – | – | 16
Cc1cccc(CNC(=O)c2ccc3nc(Cc4ccccc4)oc3c2)c1 | · | · | · | · | – | ·
Cc1ccc(S(=O)(=O)NCC(=O)NCC(=O)OCc2c(F)cccc2Cl)cc1 | ? | – | – | – | – | 13
Oc1ccc(Cl)cc1/C=C/c1ccc2cccc(O)c2n1 | – | ? | 61 | – | – | 29
O=C(N/N=C1\CCCc2oc(C(=O)O)cc21)c1ccccc1 | – | – | 74 | – | – | 44
Cc1ccc(/C=C/C(=O)c2ccccc2O)cc1 | – | – | 88 | – | – | 40
SMILES | Giardia FBPA inh | RE007 growth inh | Shiga inhibitor | LmPK inh | Tb PYK inh | Cycloheximide cs
CCOC(=O)Nc1ccc(Oc2ccccc2)cc1 | – | – | 121 | – | – | 36
CCNc1ccccc(C(=O)/C=C/c2ccc3c(c2)OCO3)c1=O | ? | – | – | – | – | 24
COC(=O)c1ccc(-c2ccc(OC)c(C3C4C=CCC(C)C4C(=O)N3Cc3ccccc3)c2)cc1 (centres undefined) | – | · | – | · | · | –
Cc1cccc(OC(=O)Nc2ccc(C(=O)O)c(O)c2)c1 | · | – | · | · | – | ·
Cc1cc(C(=O)CSc2n[nH]c(N)n2)c(C)n1-c1ccc2c(c1)OCO2 | – | – | – | – | – | 10.0
COCC(=O)N1CCC(n2nccc2NC(=O)c2ccccc2OC)CC1 | · | – | – | – | – | –
CC(C)(C)n1ncc2c(=O)n(Cc3cccc(Cl)c3)cnc21 | – | – | 46.4 | – | – | 33.4
COc1ccccc1-c1noc(-c2cccs2)n1 | – | – | 110.7 | ? | – | 44.0
O=[N+]([O-])c1ccc(N2CCc3ccccc3C2)cc1 | – | – | · | – | – | 26
Cc1ccc2oc3c(c(=O)c2c1)C(c1ccccc1F)N(c1ccccn1)C3=O (centres undefined) | · | · | · | · | – | ·
CCOc1ccc2[nH]c3c(NCCC(C)C)ncnc3c2c1 | – | – | – | – | – | 14
CCn1c(SCC(=O)Nc2cccc(Cl)c2)nnc1-c1nonc1NC(C)=O | · | · | · | · | – | ·
CCc1ncc(C(=O)c2ccc(OC)cc2)n1C | – | – | – | – | – | 14.2
CCCCCCN1CC(O)=C(c2nc3ccccc3[nH]2)C1=N | – | – | – | – | – | –
CCCCc1nc2cc(C(=O)NCc3cc(C)n(C)n3)ccc2o1 | – | – | 78 | – | – | 25
CCC(=O)Nc1ccc(/C(C)=N\NC(=O)c2ccc(C)s2)cc1 | – | – | – | – | – | 15.0
CN1CCN(c2ccc3c(c2)S(=O)(=O)c2ccccc2C3=O)CC1 | · | – | · | · | – | ·
O=C(Nc1ccccc1Cl)c1ccccc1 | – | – | 148.1 | –[11.5 µM] | – | 30.1
Cc1ccc2c(c1)cc1c(=O)n(CC(=O)NC3CCCCC3)nc(C)n12 | · | · | · | · | – | ·
COc1cc(/C=N/Nc2ccc(Cl)c(C(=O)O)c2)ccc1OCC(=O)N1C(C)CCCC1C (centres undefined) | – | – | 59 | – | – | –
CCn1c(SCC(=O)N/N=C(/C)c2ccncc2)nc2ccccc21 | – | – | – | – | – | –
CCCCN(C)c1nnc(NC(=O)Nc2cccc(C(C)=O)c2)s1 | · | · | · | · | – | ·
COc1cccc(Nc2nc(-c3sc(NC(=O)c4ccccc4)nc3C)cs2)c1 | – | – | 70.9 | – | – | –
COc1ccc2oc(C(=O)NCCC(C)C)c(C)c2c1 | – | – | – | – | – | 58
O=C(NC(=S)Nc1ccc(Cl)cc1)c1ccccc1 | – | – | 72 | – | – | 89
SMILES | Giardia FBPA inh | RE007 growth inh | Shiga inhibitor | LmPK inh | Tb PYK inh | Cycloheximide cs
CC1(C)C=C2C(=NN(c3ccccc3)C(N)=C2C#N)CO1 | 1.58µM | – | – | – | – | –
O=C(NCCc1cccs1)c1ccc(Cl)cc1 | – | – | 35 | – | – | 20
O=C(COc1ccccc1)NCC(=O)NC1=NCCS1 | – | – | – | – | – | –
O=C(CCc1nnc(-c2ccc3c(c2)OCO3)o1)NCCc1ccccc1F | – | – | – | – | ? | –
CCCN(C(=O)COC(=O)CNC(=O)c1ccc2ccccc2c1)c1c(N)n(Cc2ccccc2)c(=O)[nH]c1=O | · | – | · | · | – | ·
COc1cc(O)cc2cc3c(c(O)c12)C(=O)CC(C)(O)O3 (centres undefined) | ? | – | 37 | – | – | 35
O=C(Nc1ccccc1C(=O)Nc1ccc2c(c1)OCO2)c1cccs1 | – | – | – | – | – | 17.1
CCCC12CN3CC(C)(CN(C1)C3c1cn(C)c3ccccc13)C2=O (centres undefined) | · | · | · | · | – | ·
COC(=O)Cn1c(=NC(=O)c2sc3ccccc3c2Cl)sc2cc(S(N)(=O)=O)ccc21 | – | – | – | – | – | –
CC1(C(=O)Nc2ccc(Cl)c(Cl)c2)CCN1C(=O)C1CCCCC1 (centres undefined) | · | – | · | · | – | ·
Nc1nc(OCC(F)(F)F)cc(Oc2ccccc2F)n1 | – | – | 80 | – | – | 22
